# The campaign covered roughly 380,000 compounds. About 4,000 (1.1%) were called active. Roughly 3% stayed inconclusive and do not appear here. Many of the other results were omitted from the sample, so actives are more common in it than they were. A number with no mark means an inactive call. The call rests on the fitted dose curve; in most records, active means well fitted activation curve with a large enough effect; inconclusive means small, poorly fitted or top-dose-only effect; inactive means no such curve, though single readings can be large or run the other way.
# Test: qHTS Assay to Identify Small Molecule Activators of BRCA1 Expression; further: nearly all actives have a fitted effect of over 80% in size
# Conditions: MCF7-BRCA1-FFLuc reporter, luminescence, 48 h; series mostly up to 46.1 µM; activation: at the top concentration
# Text: Functionally, BRCA1 has been implicated in a wide array of cellular activities, including DNA damage repair, cell-cycle checkpoint control, growth inhibition, apoptosis, transcriptional regulation, chromatin remodeling, protein ubiquitylation, and mammary stem cell self-renewal and differentiation. Reduction in BRCA1 levels is associated with an increase in tumor growth and resistance to anti-estrogenic agents, such as tamoxifen, while an increase in BRCA1 expression leads to cell growth arrest and apoptosis. […] The frequent loss of BRCA1 expression in invasive breast cancers in the absence of somatic mutation has been attributed to numerous mechanisms, including hypermethylation of the BRCA1 promoter, exaggerated ubiquitylation of BRCA1 protein, and improper intracellular localization. […] Basal-like breast cancers (BLBCs) are associated with an aggressive clinical course, resistance to chemotherapy, and typically lack expression of estrogen receptor (ER), progesterone receptor (PR), and epidermal growth factor receptor 2 (HER2). BLBCs account for 10-17% of all breast cancers, have few therapeutic options, and are considered the biggest unmet need in the treatment of breast cancer. Conversely, tumors which maintain expression of functional BRCA1 are almost uniformly luminal type cancers, and are accordingly associated with more indolent clinical courses, responsiveness to endocrine therapies, and improved survival.
# As such, it is possible that an increase in BRCA1 expression would enable cellular differentiation and restore tumor suppressor function, resulting in delayed tumor growth and less aggressive, more treatable breast cancers. The long term goal of this proposal is to develop a novel prevention or therapeutic agent for breast cancer patients. To accomplish this goal, the overall objective of this proposal is to access the resources provided by the NIH Molecular Libraries Roadmap Initiative and the Molecular Libraries Probe Production Centers Network (MLPCN) to discover and develop new chemical activator probes that will increase BRCA1 expression and function.
# NIH Molecular Libraries Probe Production Network [MLPCN]
# NIH Chemical Genomics Center [NCGC]
# PI Name: Lisa Harlan-Williams, University of Kansas Medical Center
# 5microl of MCF7-BRCA1-FFLuc cell suspension (400 cells/microl in phenol-red free MEM) are dispensed into Greiner white solid bottom 1536-well assay plates, yielding a final well density of 2000 cells/well. Plates are incubated for 2 hours at 37 degrees C in 5% humidified CO2 to allow cell attachment. Compounds are then transferred via Kalypsys pin tool equipped with 1536-pin array (10nl slotted pins, V&P Scientific, San Diego, CA). The plates are then incubated at 37 degrees C in 5% humidified CO2 for 48 hours. The NCGC in-house luciferase substrate reagent, Buglite, is then added (2.5microl) and plates incubated for 15 minutes, before being transferred to a ViewLux high-throughput CCD imager (PerkinElmer) wherein single end-point measurements of luminescence are acquired using a clear filter. The positive control compound, genistein, will be pinned into dedicated control columns on each plate, including a 16-point 1:3 titration in duplicate, as well as a 10microM maximum activation control, allowing for the normalization of screening activity. DMSO will be pinned into a separate column as a negative control.
# All screening operations will be performed on a fully integrated robotic system (Kalypsys, San Diego, CA) containing one RX-130 and two RX-90 anthropomorphic robotic arms (Staubli, Duncan, SC). Library plates will be screened starting from the lowest and proceeding to the highest concentration. Vehicle-only plates, with DMSO being pin-transferred to columns 5-48, will be inserted uniformly at the beginning and the end of each library in order to monitor and record any shifts in the background, which can be affected by reagent dispensers or loss in enzyme activity over time. […]
# Potency means the concentration at half of the fitted maximal effect.
Compound,activation [%],Potency
Cc1cc(C)cc(NC(=O)NC2CCCCCCC2)c1,32.7,–
Cc1ccccc1OCCSc1nc2ccc(NC(=O)c3ccco3)cc2s1,0,–
Cc1ccc(-c2nc(=N)sn2Cc2ccccc2)cc1,0,–
Cn1ccc(NC(=O)Nc2ccc(Cl)cc2)n1,–,7.08 µM (active)
Cc1nonc1C1CCCN1C(=O)c1cc(COc2cccc(C(F)(F)F)c2)on1 (stereo unspecified),-1.32,–
COc1cc(C)ccc1OCCSc1nc2ccc(NC(=O)c3ccc(C)cc3)cc2s1,-0.298,–
O=C(Nc1ccc([N+](=O)[O-])cc1)C1CC12CCC2 (stereo unspecified),62,–
Cc1ccccc1C(=O)Nc1cc(C)c(O)c(-c2nc3ccccc3o2)c1,4.2,–
O=[N+]([O-])c1ccc(NC(=S)N2CCN(c3ccccn3)CC2)cc1,-40.3,–
O=C(Nc1cc(-c2nc3ccccc3o2)ccc1Cl)c1cc([N+](=O)[O-])ccc1N1CCOCC1,10.8,–
CCS(=O)(=O)N1CCc2cc(C(=O)NCc3ccc(OC)cc3)ccc21,0,–
CN(C)/C=C/C(=O)c1cnc2sccn2c1=O,-21.1,–
Cc1cc(Nc2cccc(C(F)(F)F)c2)nc2ccc(NC(=O)c3ccc(=O)[nH]c3)cc12,-55.5,–
CCc1ccc(CNC(=O)c2cc3c(=O)n(CC)c4ccccc4c3s2)cc1,-26.6,–
O=C(c1cnn2c1NC(=C1CC1)C=C2C(F)F)N1CCc2ccccc2C1,-19.4,–
Oc1ccc(Br)cc1C1C=C(c2ccc3c(c2)OCO3)NC(c2ccc(Cl)cc2)N1 (stereo unspecified),0,–
COc1ccc(CCN2C(=O)CC(N3CCC(C(N)=O)CC3)C2=O)cc1OC (stereo unspecified),2.27,–
COc1ccc(-c2nc3ccccc3s2)cc1NC(=O)COc1ccccc1C,0,–
C=CCn1c(SCc2nnc(-c3ccccc3)o2)nnc1C(O)c1ccccc1 (stereo unspecified),1.72,–

Compound,activation [%],Potency
COc1ccccc1-c1c(C)nn2c(C)c(C(C)=O)cnc12,0.312,–
CCS(=O)(=O)Nc1cccc(-c2cc(-c3ccccc3)c3cc(C)ccc3n2)c1,-71.4,–
CC1(C)C=Cc2c(ccc3c2OC[C@@H](c2ccc(O)cc2O)C3)O1,–,11.2 µM (active)
Cc1ccnc(NC(=O)CCC(=O)N(CC(=O)NCc2ccccc2)Cc2ccco2)c1,-1.62,–
CC(C)c1ccc(NC(=O)Cn2c3ncccc3c(=O)n2-c2ccccc2)cc1,0,–
NS(=O)(=O)c1ccc(NC(=S)NNC(=O)c2cccs2)cc1,0,–
O=C(Nc1ccc(CSc2ccccc2)cc1)c1ccc(CN2CCOCC2)cc1,-37.6,–
Cc1nc(COc2cccc(Cl)c2)sc1C(=O)/C=C/N(C)C,86,–
Cc1ccc(-n2c(SCC(=O)N3CCC(C(=O)O)CC3)nc3ccccc3c2=O)cc1C,–,4.47 µM (active)
N#Cc1ccc(C2N=C(c3ccccc3)NO2)cc1 (stereo unspecified),–,2.51 µM (active)
CCOc1ccc(CCNC(=O)c2c(C)oc3ncn(C)c(=O)c23)cc1,3.41,–
O=C(COC(=O)Cc1ccc(Cl)cc1Cl)NCc1ccco1,1.86,–
COC(=O)[C@@H](NC(=O)NCc1cccc(OC)c1)C(C)C,4.02,–
COC(=O)/C=C/C(=O)NCc1ccco1,7.24,–
COc1ccccc1Cn1c(CO)nc2ccccc21,0,–
Cc1cc(NC(=O)CC(C)C)cc(-c2nc3ncccc3o2)c1O,-5.81,–
CCc1nnc(NC(=O)[C@@H](NC(=O)c2cccc(C)c2)C(C)C)s1,-10.7,–
CCOc1ccccc1NC(=O)C1=C(C)Nc2ncnn2C1c1ccc(NC(C)=O)cc1 (stereo unspecified),-11.2,–
CC1(C)Cc2ccccc2-c2c[nH]c(=O)n21,7.61,–

Compound,activation [%],Potency
O=C(NCCCn1ccnc1)c1cc2c(s1)CCCC2,0.602,–
O=C(Nc1cccnc1Cl)c1cc(-c2ccccc2O)on1,–,8.91 µM (active)
CC(=O)Nc1ccc(S(=O)(=O)N2CCN(c3ccccc3)CC2)cc1,3.72,–
O=C(Nc1nnc(SCc2c(Cl)cccc2Cl)s1)C1CCCO1 (stereo unspecified),4.62,–
O=C(c1cnn2ccccc12)N1CCc2ccccc21,–,3.16 µM (active)
OC(CBr)C[n+]1cccc2cc(Br)ccc21 (stereo unspecified),-19.2,–
O=C(c1cnn(-c2ccc(F)cc2)c1-n1cccc1)N1CCN(c2ccc(F)cc2)CC1,-11.3,–
Cc1cc(C)nc(NC(=O)Nc2ccccc2C(F)(F)F)n1,-53,–
COc1ccc(-c2csc(Nc3cccc(C)n3)n2)cc1OC,–,2.82 µM (active)
CC(=O)Nc1ccc(NC(=O)CN2CCCC(C)C2)c(Cl)c1 (stereo unspecified),–,11.2 µM (active)
CC(=O)c1ccc(NC(=O)c2cc(-c3cccs3)on2)cc1,67.3,–
CCOC(=O)c1c(-c2ccc(OC)cc2)oc2ccc(OCc3ccc(C(=O)OC)cc3)cc12,11.6,–
CN(C(=O)c1ccccn1)c1nnc(-c2ccccn2)s1,–,11.2 µM (active)
COc1ccc(-c2cc(-c3ccc(F)cc3)nc3c2COc2ccccc2-3)cc1,11.9,–
CSc1ccccc1NC(=O)c1cc(C2CC2)on1,32.2,–
CC(O)c1ccc(OCCN(C)c2ccccn2)cc1 (stereo unspecified),–,11.2 µM (active)
O=C(OCc1ccc(-c2ccccc2)cc1)c1cccc(O)c1,83.1,–
CCOc1ccc(NC(=O)c2ccc(NC(=O)COC(=O)c3ccc(NC(=O)CC#N)cc3)cc2)cc1,–,2.82 µM (active)
